# The entries come from a sample that favours hits as a whole.
# CHX counter – counter-screen for Shiga toxin inhibitors: cycloheximide protein synthesis inhibition | cell reporter, cycloheximide protein synthesis inhibition counterscreen | max response, % | hit rate 12% among 300,000; in the data active = max response mostly above about 13%, no sharp cut-off; inactive = mostly below about 14%; note: read at 38.3 µM for the half of the compounds with a filed dose; 0% is about no effect
# Shiga inhibitor – Shiga toxin inhibition. hit rate 9.2% among 290,000. Vero cells, Shiga toxin protein synthesis inhibition reporter. inhibition, % at 38.7 µM; in the data active = inhibition mostly above about 28%, no sharp cut-off; inactive = mostly below about 43%; note: 0% is about no effect
# TbPYK inhibitor – blocks Trypanosoma brucei pyruvate kinase; Q57TT1; TbPYK enzyme, Kinase-Glo Plus ATP luminescence, 45 min; Potency, µM (series often up to 76.8 µM), for inactives: at the top dose activity, negative = inhibition, most hits filed as inhibitors; hit rate 0.12% among 410,000; note: potency is the fitted concentration of half-maximal effect; % is set by controls: 0 for no effect and ±100 for the full control effect; nearly all actives have a fitted effect of over 50% in size
#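 Readout: single end-point luminescence (Kinase-Glo Plus, 10 min). Reaction conditions were TbPYK/substrate plus 130 uM ADP, 45 min at RT, pH 7.2 TEA buffer. No-enzyme wells served as controls, and data were normalized before concentration-response fitting.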
# RE007 growth inh – less growth of the S. pombe RE007 Vpr strain; S. pombe RE007 Vpr strain, BacTiter-Glo ATP luminescence, 24 h; Potency, µM (doses to about 92.2 µM), for the others: at the top dose activity change, negative = less growth, hits mostly inhibitors; hit rate 0.21% among 360,000; AID 651644; active = well fitted falling curve with a large enough effect; inconclusive = small, poorly fitted or top-dose-only effect; inactive = no such curve, though single readings can be large or run the other way; note: potency is the fitted concentration of half-maximal effect; % is set by controls: 0 for no effect and ±100 for the full control effect; nearly all actives have a fitted effect of over 50% in size
#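 Fission yeast strain RE007, carrying one chromosomally integrated HIV-1 vpr copy, was seeded at OD 0.01 in PMG+AL medium with 23 nL pinned compound. After 24 h at 30 °C and 99% humidity, viability was read by BacTiter-Glo luminescence.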
# LmPK inh – LmPK (Leishmania mexicana) enzyme inhibition; Q27686; purified LmPK, Kinase-Glo ATP luminescence, 1 h; Potency, µM (titrated, usually from 57.5 µM), inactives show top-dose activity change, negative = inhibition, hits mostly inhibitors; hit rate 0.37% among 290,000; AID 1721; note: potency is the fitted concentration of half-maximal effect; % is set by controls: 0 for no effect and ±100 for the full control effect
# Target sequence (Q27686 whole entry, looked up): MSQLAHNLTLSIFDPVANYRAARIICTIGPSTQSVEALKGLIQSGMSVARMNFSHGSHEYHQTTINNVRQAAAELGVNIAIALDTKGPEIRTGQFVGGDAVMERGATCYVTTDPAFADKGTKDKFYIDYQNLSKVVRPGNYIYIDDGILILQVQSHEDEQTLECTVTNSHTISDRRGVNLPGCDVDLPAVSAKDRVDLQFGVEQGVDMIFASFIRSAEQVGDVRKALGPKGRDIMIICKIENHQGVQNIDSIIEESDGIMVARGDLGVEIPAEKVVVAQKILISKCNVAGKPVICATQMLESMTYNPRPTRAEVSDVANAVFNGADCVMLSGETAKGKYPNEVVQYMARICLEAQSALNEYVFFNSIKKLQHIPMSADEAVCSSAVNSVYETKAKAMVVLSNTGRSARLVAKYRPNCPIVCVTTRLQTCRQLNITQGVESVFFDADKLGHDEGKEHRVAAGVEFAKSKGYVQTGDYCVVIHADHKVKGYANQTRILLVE
#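 ATP generated from ADP (0.1 mM) and PEP (0.5 mM) by 0.1 nM LmPK over 1 h at room temperature (pH 7.2 imidazole buffer) was detected by coupled luciferase luminescence. Values were normalized to uninhibited and no-enzyme wells.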
# Giardia FBPA inh – Giardia lamblia aldolase inhibition; purified Giardia FBPA; Potency, µM (top dose mostly 59.6 µM), for inactives: at the top dose activity, negative = inhibition, actives largely listed as inhibitors; hit rate 0.71% among 290,000; note: potency is the fitted concentration of half-maximal effect; % is set by controls: 0 for no effect and ±100 for the full control effect; nearly all actives have a fitted effect of over 55% in size
#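 40 nM FBPA preincubated 10 min at RT with compound (up to 57.5 uM final), then substrate plus GAPDH/TPI/NAD/arsenate coupling and diaphorase/resazurin added. Fluorescence read after 20 min at RT, 525/598 nm.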
# * hit, by the source's call; ? = inconclusive; · = no result shown; [ ] = remark or other dose. Unless noted, calls come from the whole dose curve; as a rule, active = well fitted curve in the direction sought with a large enough effect; inconclusive = small, poorly fitted or top-dose-only effect, or another doubt; inactive = no such curve, though single readings can be large; an effect the other way counts as inactive or inconclusive.
SMILES,CHX counter,Shiga inhibitor,TbPYK inhibitor,RE007 growth inh,LmPK inh,Giardia FBPA inh
O=C(N/N=C/c1cccs1)C(O)c1ccccc1 (stereo not given),-1.2,19.6,1.7%,3.3%,5.1%,0.6%
Cn1c(=O)c(C(=O)NNC(=O)c2ccccc2F)c(O)c2ccccc21,-1.7,-7.3,2.9%,-7.8%,4.2%,2.1%
Cc1cc(C(=O)N/N=C/c2cccc([N+](=O)[O-])c2)c(C)n1-c1ccccc1,43.0*,86.5*,-7.0%,-17.1%,-0.5%,-6.4%
O=C(Nc1ccc(Br)cc1)c1cc(Br)cc(Br)c1O,41.8*,93.0*,-6.2%,·,·,?
CC(=O)Nc1ccc(OC/C=C(\C)Cl)cc1,16.5*,30.5,-5.4%,3.3%,-0.7%,4.3%
O=C(COc1ccc(Cl)cc1Cl)NC1CCSC1=O (stereo not given),40.1*,130.7*,1.0%,-10.0%,3.4%,-1.8%
OC[C@@H]1O[C@@H](Oc2ccc(O)cc2)[C@H](O)[C@@H](O)[C@@H]1O,-1.7,8.2,·,·,·,2.9%
CCS(=O)(=O)N1CCC2(CC1)OC(=O)C(C)=C2C(=O)NCc1ccccc1C,·,·,2.2%,·,·,·
O=C(Nc1ccc(N2CCOCC2)cc1)C1CC1,10.3,44.0,-1.3%,0.6%,-3.5%,-26.9%
Cc1noc(/C=C/c2ccccc2F)c1S(=O)(=O)N1CCC(C(=O)N2CCOc3ccccc32)CC1,·,·,-3.2%,·,·,·
CCOC(=O)c1sc2nc(C3CC3)cc(-c3ccc(F)cc3)c2c1N,-3.0,-17.7,-8.7%,11.0%,1.0%,0.5%
Cc1cc(C)n(CCc2nc(-c3cccs3)cs2)n1,11.5,40.1*,-7.5%,-16.9%,0.0%,-13.9%
O=c1[nH]c(Nc2ccccn2)cc2ccccc12,·,·,6.9%,2.6%,·,·
COc1ccc(-c2nnc(SCCc3ccccc3)n2N)cc1,15.9,24.2*,-1.1%,30.4%,-0.2%,-8.7%
COc1cc(O)cc(O)c1C(=O)/C=C/c1ccccc1,8.9*,8.3,3.8%,?,7.1%,2.2%
Cc1ccc(CCC(=O)Nc2ccc(C)c(C)c2)o1,18.9*,16.5,-9.7%,-16.6%,0.4%,·
COc1cccc(C(=O)Nc2ccc3nc(SCc4ccc(C)cc4)sc3c2)c1,·,·,2.3%,·,·,·
COc1cccc(CNC(=O)c2sc3nc4n(c(=O)c3c2C)CCC4)c1,·,·,0.3%,·,·,·
O=C(CSCC(=O)N1CCCCC1)Nc1nc(-c2ccc(Cl)s2)cs1,15.8*,81.3,4.9%,-14.4%,5.0%,-4.2%
CCC(Sc1ncnc2sc3c(c12)CCCC3)C(=O)OCC(C)C (stereo not given),·,·,-3.4%,·,·,·
COc1ccc(CNC(=O)C2CSC(c3ccc(OC)cc3)N2C(C)=O)cc1 (stereo not given),3.1,-6.5,-0.5%,-7.7%,13.5%,1.8%
Cc1ccc(NC(=O)c2ccc(NC(=O)N3CCSc4ncccc43)cc2)cc1Cl,·,·,-5.1%[15.4 µM],·,·,·
Cc1ccc(-c2ccc(CCC(=O)O)o2)cc1,38.0*,45.0*,?,-14.2%,-4.3%,12.9%
O=C(CSc1nc2ccccc2[nH]1)N1c2ccccc2Sc2ccccc21,10.5,-6.5,-6.0%,0.2%,1.8%,5.4%
Cc1cc(N2CCCCC2)nc2ccc(NC(=O)CCC(=O)NCCC(C)C)cc12,35.3*,49.3*,-2.1%,-4.4%,0.9%,-1.6%
SMILES,CHX counter,Shiga inhibitor,TbPYK inhibitor,RE007 growth inh,LmPK inh,Giardia FBPA inh
O=C(c1cc(-c2ccco2)on1)N1CCOCC1,27.4*,47.4*,-2.5%,-4.8%,-7.4%,0.3%
COc1cc(C=O)ccc1OCCSc1ccc(C)cc1,39.1*,46.1*,1.0%,-12.6%,0.0%,0.1%
C/C(N)=C(/C#N)C(=O)CSc1nnc(-c2ccc3c(c2)OCO3)o1,43.6*,99.3*,-10.4%,-9.2%,0.4%,8.8%
CCOC(=O)c1cc(-c2ccccc2)n(CCCC(=O)Nc2cccc(C)c2C)c1C,·,·,7.7%[15.4 µM],·,·,·
COc1ccc(-c2nnc(-c3ccccc3O)o2)cc1,44.6*,62.8*,-6.6%,-1.8%,-11.2%,-8.9%
CCCNC(=O)COC(=O)c1ccccc1C(=O)c1ccc(Cl)c([N+](=O)[O-])c1,59.7*,41.1,-0.7%,11.0%,0.3%,-4.5%
CCCSc1ccc2nc(-c3ccccc3)cn2c1,17.1,11.6,?,?,6.31µM*,-11.4%
COc1ccc(NC(=O)CN2CCC(C)CC2)c([N+](=O)[O-])c1,21.9*,33.4,-3.7%,8.2%,0.2%,4.0%
COc1ccc(-c2coc3cc(OC4OC(CO)C(O)C(O)C4O)ccc3c2=O)cc1 (stereo not given),37.1*,47.4*,1.8%,15.6%,-0.1%,4.5%
Cc1ccc(NS(=O)(=O)c2cc(-c3cnc(C4CC4)o3)ccc2C)cc1Cl,·,·,-2.8%,·,·,·
COc1cccc(C(=O)NCCc2csc3nc(-c4ccccc4F)nn23)c1OC,·,·,0.4%,·,·,·
O=C(Nc1ccccc1)O/N=C/c1ccc(F)cc1,26.6*,53.6*,0.2%,-28.2%,-5.0%,-2.4%
O=C(/C=C/c1ccccc1)c1ccc(O)cc1O,·,·,·,·,·,4.9%
Cc1oc2cc3oc(=O)c(CCC(=O)NCCc4ccccc4F)c(C)c3cc2c1C,·,·,1.2%,·,·,·
COc1ccc(/C=N/NC(=O)c2cc(-c3ccc4c(c3)OCO4)n[nH]2)cc1OC,28.7*,9.4,6.2%,7.5%,3.0%,3.6%
Cc1ccc(CNC(=O)Cn2ccn(-c3ccc(C)c(C)c3)c(=O)c2=O)cc1,·,·,-2.9%,·,·,·
COc1ccc(C2C=C3CNS(=O)(=O)C3CC2OC(=O)c2cccs2)cc1 (stereo not given),9.1,-10.5,·,·,·,1.6%
c1ccc(SCc2nc(-c3cccnc3)no2)cc1,36.4*,108.0*,-6.6%,3.8%,-12.7%,1.0%
O=C(N/N=C/c1ccco1)c1ccc(OCc2ccccc2)cc1,11.1*,0.8,-1.4%,18.1%,2.2%,-0.4%
CCOC(=O)C1(Cc2cccc(Cl)c2)CCCN(C(=O)c2cc(C)[nH]n2)C1 (stereo not given),-2.8,-11.8,-5.0%,-5.6%,1.3%,·
